From PubChem BioAssay (NCATS)
Records with an inconclusive call do not appear. Entries that show only a call come without a potency. The source made the active and inactive calls. Calls follow the shape of the dose curve; as a rule, active = well fitted curve in the direction sought with a large enough effect; inconclusive = small, poorly fitted or top-dose-only effect, or another doubt; inactive = no such curve, though single readings can be large; an effect the other way counts as inactive or inconclusive.

Test: qHTS to identify inhibitors of the type 1 interferon - major histocompatibility complex class I in skeletal muscle: primary screen against the NCATS Pharmaceutical Collection (AID 1347407);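 also: luminescence of HiBiT knocked into endogenous HLA-B as interferon-induced MHC class I level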
Conditions: human skeletal muscle cells, IFN-b-induced MHC-I HiBiT luminescence, 24 h; series mostly up to 45.9 µM
Method in brief: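 Cells were seeded with 4 ng/ml IFN-beta, incubated 1 h, then dosed with compounds over eight 1:5 steps up to 46 uM final. After 24 h at 37 C, HiBiT lytic reagent was added and luminescence read after 10 min lysis in the dark.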

| SMILES | outcome |
| --- | --- |
| Cc1ccc(-n2nc(C(C)(C)C)cc2NC(=O)Nc2ccc(OCCN3CCOCC3)c3ccccc23)cc1 | inactive |
| CNC(=O)c1ccccc1Sc1ccc2c(/C=C/c3ccccn3)n[nH]c2c1 | inactive |
| CCC(C)n1ncn(-c2ccc(N3CCN(c4ccc(OC[C@H]5CO[C@](Cn6cncn6)(c6ccc(Cl)cc6Cl)O5)cc4)CC3)cc2)c1=O (some centres undefined) | inactive |

Test: qHTS to identify inhibitors of the type 1 interferon - major histocompatibility complex class I in skeletal muscle: primary screen against the NCATS Mechanism Interrogation Plate v5.0 (MIPE) Libary (AID 1347411); also: nearly all actives have a fitted effect of over 65% in size; also: potency is read from the fitted curve at half-maximal effect
Conditions: iHSKM cells + IFN-b, HiBiT-tagged MHC-I luminescence, 24 h; series mostly up to 45.8 µM
Method in brief: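 IFN-beta-driven (4 ng/ml) HLA-B-HiBit expression in CRISPR-tagged C25cl48 myoblasts; compounds 11-pt, 1:3, max 46 uM, 24 hr exposure; lytic NanoLuc complementation luminescence.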

| SMILES | Potency |
| --- | --- |
| Cn1cc(-c2ccc3nnc(C(F)(F)c4ccc5ncccc5c4)n3n2)cn1 | inactive |
| Cc1ccc(-n2nc(C(C)(C)C)cc2NC(=O)Nc2ccc(OCCN3CCOCC3)c3ccccc23)cc1 | inactive |
| CS(=O)(=O)Oc1ccc2c(NC(N)=O)c(C(=O)c3ccc(Cl)cc3Cl)oc2c1 | inactive |
| Nc1nc2[nH]cc(CCc3ccc(C(=O)N[C@@H](CCC(=O)O)C(=O)O)cc3)c2c(=O)[nH]1 | inactive |
| CN(C)c1ccc(Nc2nc(N)n(C(=O)c3c(F)cccc3F)n2)cc1 | 16.5 µM (active) |
| N#CC[C@H](C1CCCC1)n1cc(-c2ncnc3[nH]ccc23)cn1 | inactive |
| CCOc1ccn(-c2ccc(F)cc2)c(=O)c1C(=O)Nc1ccc(Oc2ccnc(N)c2Cl)c(F)c1 | inactive |
| COc1ccc(CC2=NN3C([C@@H](CCc4ccccc4)[C@@H](C)O)=NC(C)C3C(=O)N2)cc1OC (some centres undefined) | inactive |
| C[C@@H]1CN(Cc2ccc(F)cc2)[C@@H](C)CN1C(=O)c1cc2c(C(=O)C(=O)N(C)C)cn(C)c2cc1Cl | inactive |
| O=C1CCCC2=C1C(c1[nH]ncc1Cl)N=C(Nc1nc3ccccc3o1)N2 (centres undefined) | inactive |
| O=c1ncn2nc(Sc3ccc(F)cc3F)ccc2c1-c1c(Cl)cccc1Cl | inactive |
